Screening data from PubChem BioAssay.
Integrin act MD = integrin-mediated muscular dystrophy alleviation activation | Potency, µM (highest dose often 38.3 µM), for the others: at the top dose activation, usual class: activators | AID 624291 | 350,000 tested, 0.064% active | alpha7betagal myoblasts, beta-gal FDG fluorescence, 48 h;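 note: potency is the fitted concentration of half-maximal effect; 100% = response of the positive control SU9516; nearly all actives have a fitted effect of over 60% in size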
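Alpha7betagal+/- myoblasts (passage 13) were plated 16-24 hr, then exposed to compounds (1:260 dilution of DMSO stock) for 48 hours at 37C. After MPER lysis, β-galactosidase reporter activity was read as FDG fluorescence (ex 480/em 540) after 30 minutes.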
CBFb RUNX1 block = blocks binding between human CBF-beta and RUNX1; 230,000 tested, under 10 active; AID 1477; Potency, µM (top dose mostly 59.8 µM), inactives show at the top dose activity, negative = inhibition, actives largely listed as inhibitors; AlphaScreen CBFb-His/RUNX1-biotin binding, biochemical; note: % of control where 0% means no effect
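Inhibition was taken as any reduction in AlphaScreen signal from the CBF-beta–RUNX1 pair (His and biotin tags, 30 nM each), measured after compound (15 min) and bead (90 min) incubations at room temperature.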
PTHR1 agonist = activates the human parathyroid hormone receptor PTHR1; Q03431; HEK293 GP2 PTHR1 cells, GloSensor cAMP luminescence, 1 h; Potency, µM (top dose mostly 115 µM), for the others: at the highest dose activation, hits mostly activators; 410,000 tested, 0.075% active; AID 743266; note: potency is the fitted concentration of half-maximal effect; nearly all actives have a fitted effect of over 55% in size
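HEK-293-derived GP2 cells expressing PTHR1 and a GloSensor cAMP reporter, 3,000/well, plated overnight, given luciferin plus IBMX (each 0.5 mM as added) for 1 h at 37 °C, then compound for 1 h at 37 °C. Luminescence was read after 15 min at room temperature.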
DRD3 antagonist = D3 dopamine receptor (human) antagonism | 360,000 tested, 2.5% active | max response, negative = inhibition, % | D3R cells, DiscoveRx beta-arrestin luminescence, antagonist mode; hits give low values; in the data active = max response below about -50%; inconclusive = no clear call, values can overlap the other calls; note: % is set by controls: 0 for no effect and ±100 for the full control effect
Target sequence (P35462 whole entry, looked up): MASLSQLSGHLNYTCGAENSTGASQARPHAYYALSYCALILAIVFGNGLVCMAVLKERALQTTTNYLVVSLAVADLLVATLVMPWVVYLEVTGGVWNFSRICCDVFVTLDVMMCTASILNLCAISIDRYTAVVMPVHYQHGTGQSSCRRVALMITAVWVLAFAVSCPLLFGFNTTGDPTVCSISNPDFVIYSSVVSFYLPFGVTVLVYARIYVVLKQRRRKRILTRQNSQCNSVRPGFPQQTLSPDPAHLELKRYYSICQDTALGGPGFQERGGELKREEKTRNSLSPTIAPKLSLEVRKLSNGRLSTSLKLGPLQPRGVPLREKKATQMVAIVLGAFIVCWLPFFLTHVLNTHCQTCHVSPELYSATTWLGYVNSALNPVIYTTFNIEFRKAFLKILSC
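Cells plated overnight at 1500 cells/well, then exposed to library compounds with dopamine controls for 90 minutes at 37 degrees C. DiscoveRx reagent added for 30–60 minutes at room temperature; luminescence read, quantitative HTS format.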
MBNL1-CUG inh = blocks human MBNL1 binding to CUG repeat RNA; Q9NR56; TR-FRET MBNL1-His/biotin-(CUG)12 binding, 665/545 ratio; Potency, µM (series often up to 57.5 µM), for inactives: top-dose activity change, negative = inhibition, usual class: inhibitors; 280,000 tested, 0.036% active; active = well fitted inhibition curve with a large enough effect in the signal ratio, with a control signal flat, not every such curve was filed as active; inconclusive = small, poorly fitted or top-dose-only effect, or effect the other way, or a change in a side signal; inactive = no such curve, though single readings can be large or run the other way; the % refers to the signal ratio; note: potency is the fitted concentration of half-maximal effect; % is set by controls: 0 for no effect and ±100 for the full control effect
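His-tagged MBNL1 binding to biotinylated (CUG)12 RNA was measured by TR-FRET using terbium anti-His antibody (0.055 ng/ul final) and streptavidin-XL665 (5 nM final). Compounds were titrated 92 nM to 58 uM; 60 min at room temperature.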
D3 ag = agonists of human D3 dopamine receptor | max activation, % | 410,000 tested, 0.58% active | D3R DiscoveRx beta-arrestin cells, luminescence, 90 min; in the data active = max activation above about 30%; note: 0% is about no effect
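Agonist mode: compounds and dopamine controls were applied to plated cells for 90 min at 37 degrees C after an overnight attachment at 1500 cells/well. Luminescent read-out followed 30 - 60 minutes at room temperature with DiscoveRx detection reagent.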
An asterisk follows results filed as active; i = inactive; ? = inconclusive; / = no result shown; ! = a repeat was not active; [ ] = remark or other dose. An excerpt weighted towards active compounds, which were near 2.8% of everything screened. Unless noted, calls come from the whole dose curve; as a rule, active = well fitted curve in the direction sought with a large enough effect; inconclusive = small, poorly fitted or top-dose-only effect, or another doubt; inactive = no such curve, though single readings can be large; an effect the other way counts as inactive or inconclusive.

SMILES	Integrin act MD	CBFb RUNX1 block	PTHR1 agonist	DRD3 antagonist	MBNL1-CUG inh	D3 ag
Cc1ccc(C(=O)Nc2ccc(Nc3ccccc3)cc2)c(Cl)c1	-13%	/	i	-12	-4%	0
Cn1nc(C(F)(F)F)cc1C(=O)NC1CCCCCC1	0%	5%	-14%[57.5 µM]	32	5%	40*
CCN1CCN(c2nc(Nc3ccc(OC)cc3)nc(N)c2[N+](=O)[O-])CC1	?	-6%	i	-54*	/	-27
O=C(NCCN1CCCCC1)Nc1ccc(Br)cc1	-13%	/	-18%	-54*	1%	-13
O=C(O)c1ccccc1C(=O)N1CCN(c2cccc(Cl)c2)CC1	-12%	10%	i	-55*	-10%	-18
CCCn1c(/C=N/Nc2nc3ccccc3[nH]2)nc2ccccc21	-46%	/	-8%	-19	/	-10
O=C(COc1cc2oc(=O)c3c(c2cc1Cl)CCCC3)N1C[C@H]2C[C@@H](C1)c1cccc(=O)n1C2	11%	/	-31%	-58*	4%	-18
COc1ccc(-n2nnnc2C(c2ccccc2)N2CCN(C/C=C/c3ccccc3)CC2)cc1 (stereo not drawn)	/	/	-21%	-118*	/	-13
Cc1ccc(OCCN2CCN(C(=O)CCC(=O)Nc3nnc(C(C)C)s3)CC2)cc1	-6%	0%	-40%[57.5 µM]	-20	-15%	33*
CN(CCOc1ccccc1Cl)Cc1ccccc1	-1%	/	-18%	-76*	12%	5
Cc1cccc(C)c1-n1nnnc1C(c1cc2ccccc2o1)N1CCN(C/C=C/c2ccccc2)CC1 (stereo not drawn)	/	/	i	-74*	/	-18
C/C(=N\NC(=S)Nc1cccc(C)c1)c1ccccc1	-2%	-23%	-30%	-52*	-6%	-1
COc1ccc(/C=N/OCC(=O)Nn2c(C)nc3ccccc3c2=O)cc1	-21%	4%	-7%	8	-17%	33*
Nc1nonc1-n1nnc(C(=O)N/N=C/C=C/c2ccccc2)c1CSC1=NCCS1	-22%	-13%	-28%	-50*	15%	5
COC(=O)c1cccc(C(=O)N2CCC(CO)(Cc3ccccc3Cl)CC2)c1	?	-1%	-10%	9	9%	5
CC1CCN(CCC(=O)Nc2ccc(F)c(F)c2)CC1	11%	/	i	-51*	4%	-20
Cc1cccc(C)c1N1CCN(C(c2cc3ccccc3o2)c2nnnn2C(C)(C)C)CC1 (stereo not drawn)	/	/	-44%	-21	/	1
C[C@@](Cc1ccccc1)(C(=O)O)N1C(=O)c2ccc(C(=O)O)cc2C1=O	/	-1%	/	/	/	/
COc1ccc(-c2cn(Cc3ccc(C)cc3)nn2)cc1	6%	/	-37%	0	2%	-22
CC(C)COc1ccc(C(=O)Nc2onc3c2CCCC3)cc1	/	/	-9%	/	/	-9
O=C(NCCc1ccc(Cl)cc1)c1ncn[nH]1	6%	0%	-8%	7	-9%	-1
CCCCNc1c(-c2ccc(SC3CCCCC3)cc2)nc2ccccn12	-20%	/	-41%	83	/	72*!
CCc1nn(CC(=O)NCCCN2CCc3ccccc3C2)c(=O)c2cc3sccc3n12	1%	8%	-20%	-112*	-2%	-16
Cc1ccccc1C(=O)OCCN(C)Cc1ccccc1	31%	6%	i	-70*	-3%	-14
O=[N+]([O-])c1cc(/C=N/n2c(-c3cccnc3)n[nH]c2=S)ccc1Cl	-24%	-8%	-19%	-14	?	1
